Screening results as filed in PubChem.
HepG2 tox-1: kills HepG2 cells in TGF-b inhibitor counter-screen. Potency, µM (highest dose often 46.1 µM), inactives show top-dose activity change, negative = cytotoxicity, most hits filed as cytotoxic. 410,000 tested, 0.76% active. HepG2 CAGA-GFP viability, ATP luminescence, 18 h. AID 588856
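HepG2 CAGA-GFP cells (1000/well, DMEM with 1% FBS) received compound, then TGF-beta at 500 pg/mL final, and were incubated 18 hours at 37 degrees C. Viability was read by CellTiter-Glo luminescence. Media-only wells were set as complete cell-killing and DMSO as no toxicity.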
TDP1 cell CPT: growth inhibition of DT40 Tdp1-/-;hTDP1 cells with camptothecin (screen for TDP1 inhibitors) | 420,000 tested, 12% active | Potency, µM (highest dose often 46.2 µM), without a hit: at the highest dose activity change, negative = growth inhibition, actives largely listed as inhibitors | AID 686979 | chicken DT40 Tdp1-/-;hTDP1 cells + 20 nM CPT, ATP luminescence, 48 h; also: % is scaled to controls: 0 for no effect and ±100 for the full control effect; nearly all actives have a fitted effect of over 55% in size
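Chicken DT40 Tdp1-/- cells complemented with human TDP1, 400 cells/well, exposed to compounds plus 20 nM camptothecin for at least 48 h at 37 C; viability read as ATP content by CellTiter-Glo luminescence.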
TGFb inhibitor: inhibitors of TGF-b signaling | HepG2 CAGA-GFP TGF-b/SMAD3 reporter, GFP fluorescence, 18 h; TGF-beta stimulated, 500 pg/mL final | Potency, µM (titrated, usually from 46.1 µM), for the others: top-dose activity, negative = inhibition, actives largely listed as inhibitors | 410,000 tested, 1.2% active; also: % is scaled to controls: 0 for no effect and ±100 for the full control effect; nearly all actives have a fitted effect of over 65% in size
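TGF-beta reporter screen: HEPG2 CAGA-GFP, 1% FBS, 500 pg/mL TGF-beta final, 18 h; per-cell GFP summed per well; curves fitted and categorized by class.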
DT40 TDP1 no CPT: qHTS for Inhibitors of human tyrosyl-DNA phosphodiesterase 1 (TDP1): qHTS in cells in absence of CPT; DT40 Tdp1-/- hTDP1 cells, no CPT, ATP luminescence, 48 h; Potency, µM (titrated, usually from 46.2 µM), without a hit: top-dose activity change, negative = growth inhibition, actives largely listed as inhibitors; 420,000 tested, 15% active; AID 686978, 2013; also: % is scaled to controls: 0 for no effect and ±100 for the full control effect; nearly all actives have a fitted effect of over 55% in size
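Chicken DT40 Tdp1-/- cells complemented with human TDP1, screened without camptothecin (DMSO vehicle only), 400 cells/well. Compounds pin-transferred, cells incubated at 37 °C for at least 48 hr. Growth read as ATP-dependent luminescence (CellTiter-Glo, 30 min at RT).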
ATXN viability: cell viability loss in ATXN counter-screen; S2 cells (HEK-293 line with an ATXN2-luciferase reporter) viability, CellTiter-Fluor protease fluorescence, 24 h; Potency, µM (highest dose often 56.7 µM), hits mostly cytotoxic; 400,000 tested, 0.49% active; AID 651635; also: nearly all actives have a fitted effect of over 40% in size
ATXN2 expr inh: ATXN2 expression inhibition; HEK-293 ATXN2-luciferase reporter, luminescence, 24 h; Potency, µM (series often up to 57 µM), inactives show top-dose activity change, negative = inhibition, actives largely listed as inhibitors; 360,000 tested, 0.72% active; also: % is scaled to controls: 0 for no effect and ±100 for the full control effect; nearly all actives have a fitted effect of over 55% in size
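ATXN2-luciferase reporter cells (luciferase flanked by upstream and downstream ATXN2 gene portions) were treated 24 h at 37 °C with compounds at up to 57 uM. SteadyGlo luminescence gave expression; GF-AFC fluorescence gave viability.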
TGFb CAGA inh: confirmation of TGF-b signaling inhibitors in HepG2 reporter cells; HepG2 CAGA-GFP TGF-b reporter, GFP fluorescence, 18 h; cells stimulated with TGF-beta, 500 pg/mL; 1,600 tested, 63% active; Potency, µM (doses to about 46.1 µM), without a hit: top-dose activity, negative = inhibition, usual class: inhibitors; shares compounds with TGFb inhibitor; AID 720534; also: % is scaled to controls: 0 for no effect and ±100 for the full control effect; nearly all actives have a fitted effect of over 65% in size
HepG2 tox-2: toxic to HepG2 cells in TGF-b counterscreen; Potency, µM (series often up to 46.1 µM), for inactives: top-dose activity, negative = cytotoxicity, usual class: inhibitors; HepG2 CAGA-GFP viability, ATP luminescence, 18 h; cells stimulated with TGF-beta, 500 pg/mL; AID 720535; 1,600 tested, 27% active; shares compounds with TGFb inhibitor; also: % is scaled to controls: 0 for no effect and ±100 for the full control effect; nearly all actives have a fitted effect of over 70% in size
CCL64 TGFb inh: blocks TGF-b signaling in CCL64 reporter cells; CCL64 CAGA-GFP reporter, TGF-b stimulated, GFP fluorescence, 18 h; 1,600 tested, 41% active; Potency, µM (doses to about 46.1 µM), for the others: top-dose activity, negative = inhibition, hits mostly inhibitors; shares compounds with TGFb inhibitor; also: nearly all actives have a fitted effect of over 65% in size
TGFb COP inh: TGF-b inhibition validated with COP promoter. shares compounds with TGFb inhibitor. HepG2 COP-GFP TGF-b reporter, GFP fluorescence, 18 h; cells stimulated by added recombinant TGF-beta. Potency, µM (highest dose often 46.1 µM), for the others: top-dose activity, negative = inhibition, hits mostly inhibitors. 1,600 tested, 3% active; also: nearly all actives have a fitted effect of over 70% in size
The depositor's hits bear a star; i = inactive; ? = inconclusive; . = not tested or not shown; ! = not active in a repeat; [ ] = dose if it differs, or a comment. In the library only some 17% were active in any assay of this set; here they are far more common. Calls follow the shape of the dose curve; as a rule, active = well fitted curve in the direction sought with a large enough effect; inconclusive = small, poorly fitted or top-dose-only effect, or another doubt; inactive = no such curve, though single readings can be large; an effect the other way counts as inactive or inconclusive. Potency is read from the fitted curve at half-maximal effect.

SMILES	HepG2 tox-1	TDP1 cell CPT	TGFb inhibitor	DT40 TDP1 no CPT	ATXN viability	ATXN2 expr inh	TGFb CAGA inh	HepG2 tox-2	CCL64 TGFb inh	TGFb COP inh
OCC(Br)CBr (configuration not stated)	-11%	0%	3%	-15%	i	2%	.	.	.	.
Ic1cncc(OC[C@@H]2CCN2)c1	.	14%	.	-1%	.	.	.	.	.	.
CCC(CC)(CNC(=O)CCCO)c1cccc(OC)c1	.	.	.	.	i	9%	.	.	.	.
O=[N+]([O-])c1ccc(N(CCO)CCO)c2c1no[n+]2[O-]	-115%	0.092µM*	7.1µM*	0.16µM*	.	.	10µM*	13µM*	12µM*	?
COc1ccc(CC2C(=O)NC(C)C(=O)N(C)C3C(=O)N(C)C(Cc4ccc(O)c(c4)Oc4ccc(cc4)C3O)C(=O)NC(C)C(=O)NC(C)C(=O)N2C)cc1 (configuration not stated)	-20%	0.016µM*	-116%	0.021µM*	?	0.084µM*	0.0065µM*	1.6µM*	0.012µM*	5%
CCOC(=O)C1(CCOc2ccccc2)CCN(Cc2cccc(O)c2)CC1	-37%	?	-9%	?	i	-25%	.	.	.	.
CC12CCC(O)CC1CCC1C2CCC2(C)C(C3=CC(=O)OC3)CCC12O (configuration not stated)	-33%	?	4µM*	?	?	0.84µM*	16µM*	2.6µM*	1.3µM*	56%
COc1ccc(-c2nc3ccccc3c(=O)n2-c2nccs2)cc1	-32%	?	-5%	?	.	.	.	.	.	.
CCOC(=O)c1ccc(NC(=O)c2cccn(Cc3ccc(C)cc3)c2=O)cc1	-2%	?	?	-26%	i	-18%	.	.	.	.
O=C1NCN(c2ccccc2)C12CCN(C(c1cc3ccccc3o1)c1nnnn1Cc1ccccc1)CC2 (configuration not stated)	0%	?	14µM*	?	.	?	21µM*	-20%	15µM*	5%
COC(=O)C1=C(C)n2nnnc2NC1c1ccc(Cl)cc1 (configuration not stated)	-1%	?	24%	-27%	i	-5%	.	.	.	.
O=C1NCN(c2ccccc2)C12CCN(C(CCc1ccccc1)c1nnnn1Cc1ccccc1)CC2 (configuration not stated)	-1%	?	18µM*	?	?	?	15µM*	?	12µM*	76%
CN1CCN(c2ccc([N+](=O)[O-])c3no[n+]([O-])c23)CC1	8.9µM*	0.18µM*	3.2µM*	0.16µM*	.	2.4µM*!	4.1µM*	5.2µM*	3.3µM*	?
CC1CC(C)(O)CC(C(O)CC2CC(=O)NC(=O)C2)C1=O (configuration not stated)	-3%	0.18µM*	0.32µM*	0.18µM*	?	?	0.13µM*	?	0.26µM*	35%
CCCCOP(=O)(OCCCC)C1(C)CC(=O)CC(C)(C)C1 (configuration not stated)	3%	?	14%	-25%	i	1%	.	.	.	.
CC[C@@]1(O)C(=O)OCc2c1cc1n(c2=O)Cc2cc3c(N)cccc3nc2-1	-5%	0.16µM*	0.56µM*	0.13µM*	?	-10%	1.2µM*	0.41µM*	-17%	-1%
O=C(Oc1ccccc1)N1CCC2(CCN(Cc3ccncc3)CC2)CC1	.	0%	.	?	.	.	.	.	.	.
O=C(Nc1ccc(OC(=O)N2CCCCC2)cc1)N1CCOCC1	-12%	2%	-15%	4%	i	?	.	.	.	.
O=C1NCN(c2ccccc2)C12CCN(C(CCc1ccccc1)c1nnnn1-c1ccc3c(c1)OCCO3)CC2 (configuration not stated)	4%	?	13µM*	-113%	?	0%	?	-7%	4.1µM*	6%
O=C1NCN(c2ccccc2)C12CCN(C(c1ccccc1)c1nnnn1Cc1ccccc1)CC2 (configuration not stated)	4%	?	11µM*	?	?	?	18µM*	-12%	12µM*	-1%
Cc1ccc(N2C(=O)NC(=O)/C(=C\C=C\c3ccco3)C2=O)cc1C	-5%	2.6µM*	13µM*	5.2µM*	14µM*	7.9µM*	2.6µM*	2.9µM*	4.6µM*	?
CC[C@H]1C2CC3[C@@H]4N(C)c5ccccc5[C@]45C[C@@H](C2[C@H]5O)N3[C@@H]1O (some centres not stated)	.	-2%	.	-7%	.	.	.	.	.	.
CCOc1ccc(NC(=O)Cn2cc(C(=O)c3ccccc3)c3ccccc32)cc1	-29%	-29%	?	?	.	.	.	.	.	.
CN(C)CCO	.	-8%	.	9%	i	.	.	.	.	.
